Screens as filed in PubChem.
CF NFkB inh = inhibitors of PAF-induced NF-kB signaling, primary screen, cell-based, GFP fluorescence, uHTS; KKLEB NF-kB-GFP reporter, GFP fluorescence overnight; AID 588850, 2011; inhibition, % at 5 µM; 360,000 tested, 0.86% active;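 active means at least 50% inhibition at 5 µM, scaled per plate between neutral and stimulator controls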;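 further: PAF is a Pseudomonas aeruginosa culture filtrate used as stimulus; plate controls were PAF-stimulated DMSO wells for no effect and unstimulated DMSO wells for full effect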
Peg3 prom inh = Peg3 promoter-driven luciferase inhibitors, primary screen, cell-based, HeLa, luciferase luminescence | 360,000 tested, 1.7% active | inhibition, % at 20 µM | HeLa PEG-Prom luciferase reporter, overnight;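 active means inhibition of at least 50% at 20 µM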
KKLEB tox = cytotoxicity in KKLEB CF airway cells, primary screen, cytotoxicity control for CF NF-kB inhibitor project, cell-based, uHTS, fluorescence assay plates | KKLEB CF airway cells viability, ATPlite luminescence, overnight; hits give low values; cells stimulated with P. aeruginosa culture filtrate | activity change (cytotoxicity), % at 5 µM | 360,000 tested, 0.36% active;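 active means corrected activity change at or below -50% at 5 µM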
TRAIL sens C8 = viability loss with TRAIL in NB7+C8 cells, primary screen, TRAIL sensitizer project, cell-based, ATPlite luminescence | inhibition (viability loss, TRAIL sensitization), % at 10 µM | 360,000 tested, 1% active;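 active means compounds causing at least 50% loss of cell viability in the single-dose screen, relative to plate controls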
PPC-1+TRAIL kill = compounds killing PPC-1 cancer cells with TRAIL present, primary screen, TRAIL potentiator project, ATPLite luminescence, uHTS | PPC-1 cells + TRAIL, ATPLite viability luminescence | cell killing (% activity), % at 4 µM or 5 µM | 220,000 tested, 0.41% active;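 active means cell killing above 50% in the first pass at 4 µM, then a duplicate retest at 5 µM averaging 50% or more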;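 further: plate controls were cells with TRAIL plus DMSO for no effect and medium-only wells lacking cells for full effect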
HIF-2a inh = HIF-2a reporter inhibitors, primary screen, luminescence, 786-0 RCC cells; 786-0 RCC cells HIF-2a reporter, luciferase luminescence, overnight; inhibition, % at 18.8 µM; 360,000 tested, 0.72% active;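 active means inhibition of the luminescence signal of 40% or more relative to plate controls, in a single-dose primary screen at 18.75 µM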
Mdm2 MdmX conf = retested Mdm2-MdmX interaction blockers, confirmation, cell-based, luminescence, single concentration, set 2; 740 tested, 99% active; shares compounds with HIF-2a inh; SaOS-2 split-luciferase Mdm2/MdmX complementation; inhibition, % at 8 µM;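 active means mean inhibition of the luminescence signal across two replicates at or above 26 percent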
HIF-2a inh conf = HIF-2a reporter inhibitor retest, confirmation, luminescence, 786-0 RCC cells. shares compounds with HIF-2a inh. HIF-2a luciferase reporter luminescence, overnight. inhibition, % at 18.8 µM. 1,800 tested, 56% active;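 active means mean inhibition across four replicates of at least 40 percent at the single tested concentration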
HIF-1a cs = HIF-1a luciferase reporter signal reduction – MiaPaCa-2 cells, single concentration, counter-screen for HIF-2a inhibitor project, confirmation; MiaPaCa-2 HIF-1a luciferase reporter, desferoxamine, overnight; 1,800 tested, 72% active; inhibition, % at 18.8 µM; shares compounds with HIF-2a inh;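 active means mean inhibition of the reporter signal across four replicates at the single tested dose of 50% or more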
The depositor's hits bear a star; . = no result given. Rows were chosen to be rich in hits. Some 3.1% of all compounds tested hit in one or more screens of this group.

SMILES	CF NFkB inh	Peg3 prom inh	KKLEB tox	TRAIL sens C8	PPC-1+TRAIL kill	HIF-2a inh	HIF-2a inh conf	HIF-1a cs	others
CC(=O)c1ccc(-c2ccc(C(=O)NCC(c3ccc(F)cc3)N3CCOCC3)o2)cc1 (configuration not stated)	-12.8	-38.2	-0.2	-17.9	.	-35.2	.	.
CC(C)CC(N)c1csc(NC(=O)c2cc(C(C)(C)C)nn2Cc2ccccc2)n1 (configuration not stated)	0.8	111.5*	-21.2	84.4*	.	92.0*	7.9	106.6*
Cc1ccc(/C=N/Nc2cccc(C(=O)O)c2)s1	-18.3	34.7	10.0	10.6	31.9	62.3*	58.8*	-72.9
COC(=O)C[C@H]1CC[C@@H](NC(=O)Nc2c(C)noc2C)[C@@H](CO)O1	.	.	.	-9.4	.	12.7	.	.
COc1cc(/C=C2\COC/C(=C\c3ccc(O)c(OC)c3)C2=O)ccc1O	91.0*	100.6*	-43.8	10.7	25.5	93.1*	.	.	Mdm2 MdmX conf=102.7*
COc1cc2ncc(S(=O)(=O)c3ccccc3)c(N3CCC4(CC3)OCCO4)c2cc1OC	16.9	24.0	6.1	18.0	27.3	40.2*	21.7	98.4*
Nc1cccc(N=[N+]([O-])c2cccc(N)c2)c1	10.7	-330.6	-7.6	17.3	.	-227.9	.	.
CCOC(=O)COc1ccc(/C=C/[N+](=O)[O-])c(OCC(=O)OCC)c1	15.6	106.3*	-14.7	28.3	7.7	75.1*	6.7	90.1*
COc1ccc(C(C(=O)NCc2ccccc2)n2c(=O)c(-c3ccco3)nc3ccccc32)cc1 (configuration not stated)	.	.	.	11.3	.	0.8	.	.
Cc1ccccc1-n1nc(C(=O)c2cccs2)cc(-c2nc3ccccc3[nH]2)c1=N	18.5	25.6	-21.1	7.9	9.5	5.2	.	.
CC1(C2CC2)NC(=O)N(CC(=O)Nc2ccc(C(F)(F)F)cc2)C1=O (configuration not stated)	-6.1	7.4	4.0	10.6	.	13.4	.	.
Cc1ccc(CNC(=O)COC(=O)CCCOc2ccc(Cl)cc2Cl)cc1	-1.1	3.3	5.7	6.7	16.6	62.4*	69.7*	56.6*
COc1ccc(O)c(C(=O)c2cnn(-c3ccccc3)c2)c1	-9.1	-157.3	2.2	3.7	.	-155.3	.	.
Cc1ccc([N+](=O)[O-])cc1N=Nc1c(C)[nH]n(C(N)=S)c1=O	-11.5	-3.7	5.1	-18.6	.	6.4	.	.
COc1ccc(NC(=O)COC(=O)CN2C(=O)c3ccccc3C2=O)cc1	-20.3	13.7	12.6	13.5	.	14.2	.	.
O=C(COc1ccccc1)Nc1cccc(-c2nn[nH]n2)c1	-17.1	24.8	11.6	-8.0	.	7.4	.	.
CCCCCCCCN1C(=O)[C@H](CC(=O)N2CCOCC2)C[C@@]2(C(=O)OCC)CCCC=C12	.	.	.	6.2	.	1.1	.	.
C=CCSc1nnc(-c2ccc(Cl)cc2Cl)o1	-3.1	-282.7	-4.8	25.9	19.7	-313.6	.	.
Cc1ccc(-c2cc(C(=O)NCCCN3CCOCC3)no2)cc1	11.8	0.5	-20.3	1.7	-5.3	84.3*	82.4*	71.2*
COc1ccc(OC)c(N/C(C)=C/C(=O)c2ccccc2)c1	-10.6	-330.2	-2.6	45.1	44.1	-220.0	.	.
Cc1ccccc1Nc1n[nH]c(=S)s1	17.3	-12.2	4.8	-10.1	.	-40.4	.	.
CCN1C/C(=C/c2ccc(OC)c(O)c2)C(=O)/C(=C/c2ccc(OC)c(O)c2)C1	-31.2	-7.2	-24.4	12.6	50.5*	4.9	.	.	Mdm2 MdmX conf=53.0*
Cc1ccccc1OCC(=O)Nc1cccc(N(C)S(C)(=O)=O)c1	5.0	-56.7	-11.0	20.4	0.2	-85.1	.	.
CCN(CC)c1ccc(S(=O)(=O)N2CCOCC2)cc1NC(=O)CSc1nncs1	13.6	13.4	-0.1	-3.1	.	7.3	.	.
C=C[C@]1(C)C=C2CC[C@H]3[C@@](C)(CCC[C@@]3(C)C(=O)O)[C@@H]2CC1	15.9	5.6	-8.0	-7.3	.	13.9	.	.
SMILES	CF NFkB inh	Peg3 prom inh	KKLEB tox	TRAIL sens C8	PPC-1+TRAIL kill	HIF-2a inh	HIF-2a inh conf	HIF-1a cs	others
COc1ccc2c(c1)c1ccc3c(c1n2C)C(=O)C=CC3=O	-1.0	104.4*	-4.1	27.8	28.6	78.3*	.	.	Mdm2 MdmX conf=102.2*
CCOC(=O)C1CCCN(C(=O)c2ccc3c(c2)C(C)(C)CCC3(C)C)CC1 (configuration not stated)	4.4	35.6	-5.6	16.3	.	26.3	.	.
CCN(CC(=O)Nc1ccc(NC(C)=O)cc1)C(=O)C1(c2ccc(Cl)cc2)CCC1	-53.6	16.9	12.3	6.1	.	50.9*	31.8	1.3
O=[N+]([O-])/C=C/c1cn(Cc2ccc(Cl)cc2)c2ccccc12	24.8	80.7*	5.4	3.9	-6.7	51.0*	29.4	85.1*
COc1cc(C2c3c(-c4cc(Cl)c(C)cc4O)n[nH]c3C(=O)N2Cc2cccnc2)ccc1O (configuration not stated)	25.6	31.8	-15.7	0.3	-12.3	43.3*	31.1	60.5*
CCCCCN=C(N)N/N=C/c1c[nH]c2ccc(OC)cc12	24.8	94.8*	-24.0	94.1*	.	97.6*	35.3	100.1*
CCSc1ccc(-c2cc(NC=O)c3ncc(-c4cccc(C(=O)NCCN(C)C)c4)n3c2)cc1	-29.6	88.8*	-2.2	79.4*	.	92.1*	-9.3	101.3*
COc1ncccc1-c1cc2nc(NCCCN(C)C)n(C)c(=O)c2s1	-45.3	-23.0	10.4	5.8	.	-38.3	.	.
CCCCCCCCCCn1ccc(=N)cc1	39.5	46.2	-46.6	55.0*	46.7	37.0	.	.	Mdm2 MdmX conf=98.0*
Cc1nc(NC(=O)C(C)(C)C)sc1C(=O)Cn1cc(-c2ccc(C(C)(C)C)cc2)nn1	.	.	.	-8.2	.	-18.5	.	.
O=S1(=O)N[C@@H](Cc2ccccc2)COc2cccc(N3CCC[C@@H]3CO)c21	.	.	.	0.3	.	9.5	.	.
CC(C)N1CCc2c(sc(NC(=O)c3ccc4ccccc4c3)c2C(N)=O)C1	-57.3	12.8	-19.2	44.5	.	-114.1	.	.
